The values that follow come from PubChem BioAssay AID1861 (The Scripps Research Institute Molecular Screening Center, 2009).

The structures appear in SMILES notation. Screen size: about 290,000 compounds; about 3,100 (1.1%) were called active. The entries come from a sample that favours actives as a whole. A number with no mark means an inactive call. No stated cut-off is given here; in the data, active means inhibition above about 16% (passing the limit was not always enough); inactive means the rest.

The test deals with Neuropeptides B/W receptor type 1 (Homo sapiens) (UniProt P48145). In words: blockers of human neuropeptide B/W receptor 1 – cell-based, fluorescence, single concentration, primary screen (AID 1861).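 Further: cells stimulated with the agonist NPW; 0% = agonist with vehicle and 100% = vehicle without agonist.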 To be noted: GPR7-expressing cells, fluorescence antagonist assay; at 4.4 µM; hits give high values.
Sequence of Neuropeptides B/W receptor type 1 (Homo sapiens) (P48145 whole entry, looked up): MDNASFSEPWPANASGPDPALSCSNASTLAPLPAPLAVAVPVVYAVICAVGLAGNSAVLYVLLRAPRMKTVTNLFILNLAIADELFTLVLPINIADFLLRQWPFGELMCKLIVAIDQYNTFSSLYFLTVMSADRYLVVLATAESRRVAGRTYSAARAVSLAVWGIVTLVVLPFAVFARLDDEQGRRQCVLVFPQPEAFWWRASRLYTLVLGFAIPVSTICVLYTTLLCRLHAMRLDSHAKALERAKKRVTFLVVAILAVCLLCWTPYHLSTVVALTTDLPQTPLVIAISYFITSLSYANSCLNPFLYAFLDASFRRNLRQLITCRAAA
One may read the inhibition as the drop in the measured response relative to a control, in per cent. For the compound `O=[N+]([O-])c1ccccc1S(=O)(=O)Nc1cccc2cccnc12`, the inhibition is -12.1%.

Take `COc1ccc(CC(NC(C)=O)C(=O)NC2CCN(C(=O)c3ccc(OC)c(OC)c3)CC2)cc1OC` (stereo not drawn): the inhibition is 1.05%.

For `COc1ccc(NC(=O)/C(Cl)=C(/Cl)S(=O)Cc2ccc(C)cc2)cn1` (stereo not drawn), the inhibition was 57.6% (active).

Regarding `CC1CCN(S(=O)(=O)c2ccc(S(=O)(=O)NCc3ccco3)cc2)CC1`, the inhibition is 19.6% (active).

`Cc1cccc(NC(=O)c2ccc3nsnc3c2)c1C`: the inhibition is 4.08%.

Consider `CCSc1nsc(NC(=O)Nc2cccc(C(C)=O)c2)n1`, for which the inhibition was 37.1% (active).

Take `CN(C)CCCN(C(=O)c1ccc(S(=O)(=O)N2CCCc3ccccc32)cc1)c1nc2ccc(F)cc2s1`: the inhibition was 41.8% (active).

`CCc1ccc(OCC(O)CN2CCN(CCO)CC2)cc1` (stereo not drawn): the inhibition was -19.8%.

With `O.O.O.O=S(=O)([O-])OC[C@H]1O[C@@H](O[C@]2(COS(=O)(=O)[O-])O[C@H](OS(=O)(=O)[O-])[C@@H](OS(=O)(=O)[O-])[C@@H]2OS(=O)(=O)[O-])[C@H](OS(=O)(=O)[O-])[C@@H](OS(=O)(=O)[O-])[C@@H]1OS(=O)(=O)[O-].[Al]`, the inhibition is -11%.

Consider `CCOC(=O)N1CCC(N2Cc3cccc(C(=O)Nc4c(C)cccc4CC)c3C2=O)CC1`, for which the inhibition is 8.95%.

`CSc1ccccc1NC(=O)CN(C)CC(=O)Nc1cccc(Br)c1`: the inhibition was 3.51%.

Take `Cc1cc(-n2nc(C)cc2C)n2nc(C)c(-c3ccccc3)c2n1`: the inhibition was -6.35%.

On to `CCN(CC)CCCNC(=O)CCn1nc(-c2ccc(Cl)cc2)ccc1=O`, for which the inhibition is 11%.

On to `COc1cccc2[nH]c(C(=O)NCCc3ccccc3)cc12`, for which the inhibition was -9.64%.

Consider `Cc1ccc2[nH]cc(CCNC(=O)c3ccc([N+](=O)[O-])cc3)c2c1`, for which the inhibition is 25% (active).

Take `CN(C)S(=O)(=O)c1ccc(C(=O)NCCN=C2NS(=O)(=O)c3ccccc32)cc1`: the inhibition is -2.36%.

On to `CC(=O)N1c2ccc(S(=O)(=O)N3CCCC(C(=O)Nc4cccc(Cl)c4)C3)cc2CC1C` (stereo not drawn), for which the inhibition was 2.68%.

As for `O=C(CC(=O)Nc1ccc(Cl)c(Cl)c1)N/N=C/c1ccc(O)cc1`, the inhibition was 24.6% (active).

`COc1cccc(CNC(=O)COc2cc(O)c3c(c2)OC(C)(C)CC3=O)c1`: the inhibition is 1.6%.

For the compound `CC(=O)N1CCCc2cc(S(=O)(=O)N3CCCC(C(=O)NCc4ccc(Cl)cc4)C3)ccc21` (stereo not drawn), the inhibition is 0.31%.

For the compound `COc1ccc(C(C(=O)NC2CCCCC2)N(C(=O)Cc2c[nH]c3ccccc23)c2ccccc2)cc1OC` (stereo not drawn), the inhibition is -5.99%.

In the case of `O=C(NC(=O)c1ccccc1)NC(=O)c1ccccc1`, the inhibition is 6%.

For `COc1ccc(C(CCNCc2ccccc2F)c2ccc(F)cc2)cc1` (stereo not drawn), the inhibition is 27.6% (active).

As to `O=C(CC1C(=O)NCCN1CC(c1ccccc1)c1ccccc1)NCC1CCOCC1` (stereo not drawn), the inhibition was -12.4%.

Take `C/C(=N\NC(=O)c1cccc([N+](=O)[O-])c1)c1cccnc1`: the inhibition was -13.8%.

For the compound `Cc1nn(Cc2ccccc2)c(Cl)c1C(=O)OC1CCOC1=O` (stereo not drawn), the inhibition was -6.27%.

Regarding `CC(CCc1ccccc1)NC(=O)COC(=O)c1ccc(F)cc1` (stereo not drawn), the inhibition was -18.2%.

As for `CNS(=O)(=O)c1cccc(C(=O)NC2CCCc3ccccc32)c1` (stereo not drawn), the inhibition is -8.59%.

Turning to `Oc1cccc(/C=N/Nc2ccc(Cl)nn2)c1O`, the inhibition is 43.7% (active).

On to `COc1ccc(C)cc1NC(=O)NCCCCc1ccccc1`, for which the inhibition was 28.4% (active).

On to `COc1ccc(OCC(O)CNCCNc2nccc(C(F)(F)F)n2)cc1` (stereo not drawn), for which the inhibition is -3.59%.

For the compound `COc1ccc(/C=C(\C#N)c2c[nH]c3ccccc23)cc1`, the inhibition was 17.2%.

For `CC1=C/C(=N\OS(=O)(=O)c2ccccc2)C=CC1=O`, the inhibition was -2.03%.

As for `CC(=O)NNC(=O)c1csc(Cc2c(Cl)sc3ccc(Cl)cc23)n1`, the inhibition is 0.26%.

On to `N=c1n(CCc2ccccc2)c2ccccc2n1Cc1ccccc1F`, for which the inhibition was 21.8% (active).

For `NC(=O)COc1ccccc1C(=O)NC12CC3CC(CC(C3)C1)C2`, the inhibition is -4.36%.

As to `CCOC(=O)C1(CCOC)CCN(Cc2cc3ccccc3s2)CC1`, the inhibition is -2.08%.

Take `CC(C)(C)NCc1cc(Br)ccc1OC1CCCC1`: the inhibition is 22.3% (active).

Take `N#Cc1ccc(CSc2ncccn2)cc1`: the inhibition is 3.62%.

For the compound `CC(=O)NC(C)c1nc2ccccc2n1Cc1ccccc1F` (stereo not drawn), the inhibition was -2.12%.

For `CCOC(=O)c1sc(NC(=O)CSc2nnc(-c3ccco3)o2)c(C(=O)OCC)c1C`, the inhibition was -9.68%.

On to `CCC(=O)c1ccc(N2CCN(C(=O)c3cc([N+](=O)[O-])ccc3F)CC2)c(F)c1`, for which the inhibition was 8.34%.

On to `Cn1c(Nc2ccccc2)cc(=O)n(C)c1=O`, for which the inhibition was 19.8%.

With `CCOc1ccc(C(CC(=O)O)NC(=O)Cc2ccccc2)cc1OC` (stereo not drawn), the inhibition is -15.8%.

`COc1cccc(C2CC(c3ccccc3)=NN2S(=O)(=O)c2ccccc2)c1OC` (stereo not drawn): the inhibition is 19.8% (active).

For the compound `OC(COc1ccc(Br)cc1)CN1CCCC1` (stereo not drawn), the inhibition is -9.13%.

Regarding `Cc1nn(CC(=O)NCC2CCCO2)c(=O)c2cc3ccccc3n12` (stereo not drawn), the inhibition was 2.04%.

With `O=C(Cc1nn[nH]n1)NCCC1=CCCCC1`, the inhibition was -14.2%.

Take `CCOc1ccc(-n2c(SCC(=O)Nc3cc(C(=O)O)ccc3Cl)nc3ccccc3c2=O)cc1`: the inhibition is 2.21%.

On to `CCN1/C(=C\c2ccc3ccccc3[n+]2CC)Sc2cc(C)ccc21`, for which the inhibition is 34.1% (active).

For the compound `COCCOC1CCN(C(=O)c2ccc(OC)c(OC3CCN(C(C)C)CC3)c2)CC1`, the inhibition was -13.7%.

As to `COc1ccc(S(=O)(=O)Nc2cccnc2)c(Cl)c1Cl`, the inhibition was 4.69%.

In the case of `COCCNC(=O)C(c1ccc(C)o1)N(Cc1ccccc1)C(=O)Cn1nnc2ccccc21` (stereo not drawn), the inhibition was -3%.

Take `COc1ccc(NC(=O)C2CCC(CNS(=O)(=O)c3csc(C(N)=O)c3)CC2)cc1OC` (stereo not drawn): the inhibition was 24.1% (active).

As for `O=C(O)c1ccc(NC(=O)c2ccc(COc3ccc(Cl)cc3)o2)cc1`, the inhibition is 15.6%.

Consider `Cc1ccccc1CSCCNC(=O)c1ccc(N(C)S(=O)(=O)c2ccccc2)cc1`, for which the inhibition is 1.47%.

Consider `Cc1ccc(OCC(=O)NC(C)c2ccccc2)cc1C` (stereo not drawn), for which the inhibition was 5.96%.

On to `COc1ccc(OC)c(C(c2nnnn2C(C)(C)C)N2CCc3ccccc3C2)c1` (stereo not drawn), for which the inhibition was 24% (active).

As to `CCOc1ccc(NC(=O)CN2CCN(CC(=O)Nc3ccc(OC)cc3)CC2)cc1`, the inhibition was 2.08%.

`CCC1=Nc2cc(C(=O)NCCCN3CCOCC3)ccc2Sc2ccc(Br)cc21`: the inhibition was 0.03%.

Regarding `CCOc1ccc(CN2CCC(n3nccc3NC(=O)C3CC3)CC2)cc1CO`, the inhibition was 1.55%.

Take `COc1cccc(NC(=O)CN2CCN(c3nc(-c4cccc(OC)c4)cs3)CC2)c1`: the inhibition was -9.85%.

`Cc1cccc(NC(=O)c2cccc(C(=O)Nc3cccc(C)c3C)n2)c1C`: the inhibition is 36.1% (active).

With `CCc1ccc(S(=O)(=O)Nc2cc3c(cc2N2CCCCC2)n(C)c(=O)c(=O)n3C)cc1`, the inhibition was 4.78%.

As to `C[C@@H]1C[C@@H]2O[C@H]2/C=C\C=C\C(=O)Cc2c(Cl)c(O)cc(O)c2C(=O)O1`, the inhibition was -17.8%.

In the case of `O=C(Cn1nc(CNc2ccc(Cl)cc2)[n+]2c1CCCCC2)c1ccc(Cl)cc1`, the inhibition is -3.46%.

As to `CCN1CCN(CCNC(=O)c2ccc(/C=C3/Sc4ccccc4N(Cc4cccc(C)c4)C3=O)cc2)CC1`, the inhibition is 3.05%.

Turning to `CCc1ccc(N2CC(C(=O)N3CCCCCC3)CC2=O)cc1` (stereo not drawn), the inhibition is -4.17%.

In the case of `Clc1ccc(C2CC(c3cccs3)n3ncnc3N2)cc1Cl` (stereo not drawn), the inhibition is 24.9% (active).

Take `Cc1ccc(F)c(NC(=O)CCOc2ccccc2C)c1`: the inhibition was -9.71%.

Consider `Cc1cc(=O)oc2c(C)c(OCC(=O)NCCc3ccc(S(N)(=O)=O)cc3)ccc12`, for which the inhibition is 9.11%.

Turning to `CC(C)(C)C(=O)CN1C2=NCCN2c2ccccc21`, the inhibition is -10.1%.

As for `Oc1ccccc1N1CCN(c2ncnc3sc(-c4ccccc4)cc23)CC1`, the inhibition is -12.8%.

For the compound `O=C(c1ccco1)N1CCN(Cc2cccc(C(F)(F)F)c2)CC1`, the inhibition was -13.2%.

Turning to `COC(=O)c1ccccc1NC(=O)CSc1n[nH]c(-c2ccncc2)n1`, the inhibition is -2.88%.

With `CC(=O)N(CCCN(C)C)c1nc2ccc(C)cc2s1`, the inhibition is -10.8%.

As for `O=C(NCCNc1ccc([N+](=O)[O-])cc1Cl)c1ccccc1F`, the inhibition is 33.5% (active).

As to `O=C(NCCCNc1ccc([N+](=O)[O-])cc1Cl)c1ccccc1F`, the inhibition is 5.46%.

`CCc1ccccc1NC(=O)c1ccc2snnc2c1`: the inhibition was 4.67%.

For the compound `Cc1nc2ccc(S(=O)(=O)N(C)CC(=O)NC(C)c3ccccc3)cc2s1` (stereo not drawn), the inhibition is 2.55%.

As for `NNC(=O)CSc1nnc(-c2ccccc2)n1-c1ccccc1`, the inhibition was 25.5%.

Consider `COc1ccc(C(=O)NC2CCN(C(=O)Nc3ccc(F)cc3)CC2)cc1`, for which the inhibition was -10.4%.

As to `O=C(CC(O)(C(F)(F)F)C(F)(F)F)Nc1ccc(Cl)c(Cl)c1`, the inhibition was 28.9% (active).

`CCCC(=O)N1CCc2[nH]c3ccccc3c2C1`: the inhibition is 1.42%.

Consider `CCOc1cc(/C=C/c2nc3ccccc3c(=O)[nH]2)cc(Br)c1OC`, for which the inhibition was 19%.

For `CN(C)CCNc1ccc(-c2n[nH]c(=O)c3ccccc23)cc1[N+](=O)[O-]`, the inhibition is -19.5%.

`COc1cccc(/C=C2/SC(=S)N(CC(=O)NC3C=CS(=O)(=O)C3)C2=O)c1` (stereo not drawn): the inhibition was -2.21%.

For `CCOCCCNC(=O)C(NC(=O)CNC(=O)c1ccccc1)c1ccc(OC)cc1` (stereo not drawn), the inhibition was -6.22%.

With `COc1ccc(C2CC(c3ccccc3)Nc3ncnn32)cc1` (stereo not drawn), the inhibition was 12.2%.

Turning to `O=C(Nc1cccc(Cl)c1Cl)c1ccccc1NC(=O)C1CC=CCC1C(=O)O` (stereo not drawn), the inhibition is 1.26%.

Regarding `C=CCC1(CC=C)CCCN1C(=O)c1cc(COc2ccc(-n3cncn3)cc2)on1`, the inhibition is 29.1% (active).

For `COc1ccc(C2CC(=O)Nc3cc(C)c(C)cc32)c(OC)c1OC` (stereo not drawn), the inhibition was -2.76%.

Regarding `COCCn1cnc2c1c(=O)n(CC(=O)NN)c(=O)n2Cc1ccccc1`, the inhibition was -7.23%.
